For 40 molecules, growth results are on record in PubChem BioAssay (NCI).

The panel holds about 83,000 compounds, 20% with a hit somewhere; the sample as a whole holds those more often.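 A percent growth of 40 corresponds to 60% growth inhibition; 0 means no net growth; -100 means all cells died. Active threshold: below 10.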 A number with no mark means an inactive call. Activity calls are given as the source filed them.

This assay deals with M14 melanoma. Kind of assay: NCI-60 one-dose screen, 48 h (100 = growth as untreated, 0 = no growth, -100 = all killed). Conditions: 10 µM unless noted. On the procedure:
Growth inhibition of the M14 human tumor cell line is measured as a screen for anti-cancer activity. Cells are grown in 96 well plates and exposed to the test compound for 48 hours. Compounds are tested at a single concentration, which is 10^-5 M for most compounds. The reported endpoint is percent growth (GI% or GIPRCNT), where numbers from 0 - 100% represent growth inhibition, and numbers from -100% - 0 represent cell death. For example, a value of 40 represents 60% growth inhibition. A value of 0 means no net growth occurred over the course of the experiment. A value of -40 indicates 40% of cells at the beginning of the experiment died by the end of the experiment. A value of -100 means all cells are dead at the end of the experiment.
NCI-60 Human Tumor Cell Lines Screen was performed using the standard one-dose NCI protocol, which is described in more detail at https://dtp.cancer.gov/discovery_development/nci-60/default.htm.
Compounds with GIPRCNT values below 10 were considered active. Activity score was based on GIPRCNT using the following formula: […]
Score is 0 for GIPRCNT values of 100 or above, 50 for GIPRCNT values of 0, and 100 for GIPRCNT values of -100.
Regarding `CCC(C)C1NC(=O)c2nc(oc2-c2ccccc2)-c2csc(n2)-c2csc(n2)-c2nc(oc2C)-c2coc(n2)CNC(=O)C(C(C)CC)NC1=O` (stereo not given), the growth was -85.2% (active). For `Cc1ccc2oc(=O)cc(-c3nc4ccc([N+](=O)[O-])cc4[nH]3)c2c1`, the growth was 64.4%. `Oc1[nH]c2ccccc2c1/C=c1/ccc2c(c1)N=C(c1ccc(C(F)(F)F)cc1)N=2`: the growth was 44.6%.

As to `C[C@]12CCc3nc(Nc4ccc(O)cc4)sc3C1=CC[C@@H]1[C@@H]2CC[C@]2(C)/C(=N/NC(N)=S)CC[C@@H]12`, the growth is -23.8% (active). The figure for `COc1ccc(-c2n[nH]nc2-c2cc(OC)c3c(c2)OCO3)cc1` is 8.15% (active); for `COc1cc(C2CC(c3cccc(Nc4ccnc5cc(Cl)ccc45)c3)=NN2c2ccccc2)cc(OC)c1OC` (stereo not given) it is 34.7%. In the case of `Cn1c(=O)c2[nH]c(Cc3ccc4c(c3)OCO4)nc2n(C)c1=O`, the growth was 107%. Consider `Cc1cc(C)c2c(n1)sc1c(Nc3ccc(OCc4ccccc4)cc3)ncnc12`, for which the growth was 108%.

As for `O=c1[nH]cnc2nc[nH]c12`, the growth was 109%.

Turning to `CN1CCN(Cc2ccc(NC(=O)c3cncc(C#Cc4cnc5cccnn45)c3)cc2C(F)(F)F)CC1`, the growth was -33.5% (active). On to `COc1ccc(/C=c2\c(=O)n(-c3ccccc3)c3nn4c(n23)=NNC42CCCCC2)cc1`, for which the growth is 102%. Take `CN1CCN(Cc2ccc(NC(=O)c3cncc(C#Cc4ncc5cnccn45)c3)cc2C(F)(F)F)CC1`: the growth was 9.27% (active).

For the molecule `COc1cc(/C=C/C(=O)c2ccc(NC(=O)CSc3nnc(-c4ccc(Cl)cc4)n3-c3ccccc3)cc2)cc(OC)c1OC`, the growth was 76.1%. As for `O=c1c2sc3ccccc3c2nnn1-c1ccc(F)c(Cl)c1`, the growth was 74.7%. `[Ag].[Ag].[NH-]S(=O)(=O)c1ccc(N=Nc2cc(N=Nc3ccc(S([NH-])(=O)=O)cc3)c3c(NC(=O)C(Cl)Cl)cccc3c2OC(=O)C(Cl)Cl)cc1.[c-]1nccs1.[c-]1nccs1`: the growth is 97.4%.

With `COC(=O)c1cc(Cl)cc([N+](=O)[O-])c1O`, the growth was 94.9%. For `Cc1nc2n[nH]c(N)c2nc1C`, the growth was 125%. In the case of `CCCCN(CCCC)CCC(O)c1cc2ccc(C(F)(F)F)cc2c2cc(C(F)(F)F)ccc12` (stereo not given), the growth is 18.8%. For the molecule `CCOC(=O)c1ccccc1SC(C[N+](=O)[O-])c1ccccc1` (stereo not given), the growth is 68.9%. For `CCOC(=O)C1=C(C)NC(SCc2nnc(-c3ccc(Cl)cc3)o2)=NC1c1ccc(Br)cc1` (stereo not given), the growth was 74%. Turning to `Cc1nc2ccc(Nc3nc(Cl)nc(N4CCOCC4)n3)cc2n1Cc1ccccc1`, the growth was 103%. As for `Oc1ccc(CCCCCCc2ccc(O)cc2)cc1`, the growth is 41.8%.

Turning to `O=C(/C=C/c1cc([N+](=O)[O-])ccc1Cl)c1ccccc1`, the growth was 94.1%. Turning to `Nc1c(C(=O)Nc2cccc(Cl)c2)sc2ncc(Br)cc12`, the growth is 79.9%. The figure for `Nc1ccc(N(O)/C=C2\C=CC=CC2=O)cc1N` is 101%; for `COCCn1c(Nc2ccc(C(=O)NO)cc2)nc2ccccc21` it is 51.6%; for `Cc1[nH]nc2ccc3nc(-c4ccc5[nH]ncc5c4)c4c(c3c12)CCCC4` it is 18.9%. As for `CCCCCCCCCCCCCC(=S)NCCCC[C@H](NC(=O)OCc1ccccc1)C(=O)Nc1ccccc1`, the growth was 37.3%. On to `CCc1ccc2c(c1)N(CCO)C1=C(C(=O)OC1)C2c1cccc(Cl)c1` (stereo not given), for which the growth was 4.38% (active).

As for `COc1ccc(Sc2[nH]c(C=O)c3ccccc23)cc1`, the growth was 76.6%. With `CCOC(=O)Nc1ccc2nc(-c3cscn3)[nH]c2c1`, the growth is 16.1%.

For the molecule `O=[N+]([O-])c1cccc([I+]c2ccccc2)c1`, the growth was 56.6%. `O=C(OCc1ccc2c(Br)cc(Br)c(O)c2n1)c1cc2ccccc2[nH]1`: the growth is -64.7% (active). For `CCCCn1c(-c2ccc(F)cc2)nc2cc(OC)c(OC)cc2c1=O`, the growth was 127%. Consider `Cc1cc(C#Cc2ccccc2)ccc1-n1c(/C=C/c2ccc(F)cc2)nc2ccccc2c1=O`, for which the growth was 81.2%.

On to `COc1cc(-c2n/c(=C\c3c(O)[nH]c4cc(Cl)ccc34)cc3c2=Nc2ccccc2-3)cc(OC)c1OC`, for which the growth was 37.7%. As to `CC(C)(C)NC(=O)C(OC(=O)C1CCc2cc(F)ccc2O1)c1ccccc1Cl` (stereo not given), the growth was 94.9%. Regarding `CCN(CC)c1ccc2nc3c4ccccc4c(=O)cc-3n(-c3ccccc3)c2c1`, the growth is -56.8% (active). The same measure for `CCOC(=O)c1ccc(NC(=O)NC2=NCCS2)cc1`: 34.9%. Take `COc1cc(C)c2c(=O)c3c(oc2c1)C(=O)c1c(O)c(OC)cc(O)c1C3=O`: the growth was 19.3%.
